About 2,100 (0.53%) of roughly 400,000 compounds were called active. Not shown: some 14% with an inconclusive outcome. No rule for the calls is given here. The sample as a whole holds a higher share of actives than the screen did.

In the test the target is Ataxin-2 (Homo sapiens) (UniProt Q99700). The test can be described thus: qHTS for Inhibitors of ATXN expression. Type of test: functional. For orientation: In qHTS, concentration-response curves come from the screen itself.
Chain of Ataxin-2 (Homo sapiens) (Q99700 whole entry): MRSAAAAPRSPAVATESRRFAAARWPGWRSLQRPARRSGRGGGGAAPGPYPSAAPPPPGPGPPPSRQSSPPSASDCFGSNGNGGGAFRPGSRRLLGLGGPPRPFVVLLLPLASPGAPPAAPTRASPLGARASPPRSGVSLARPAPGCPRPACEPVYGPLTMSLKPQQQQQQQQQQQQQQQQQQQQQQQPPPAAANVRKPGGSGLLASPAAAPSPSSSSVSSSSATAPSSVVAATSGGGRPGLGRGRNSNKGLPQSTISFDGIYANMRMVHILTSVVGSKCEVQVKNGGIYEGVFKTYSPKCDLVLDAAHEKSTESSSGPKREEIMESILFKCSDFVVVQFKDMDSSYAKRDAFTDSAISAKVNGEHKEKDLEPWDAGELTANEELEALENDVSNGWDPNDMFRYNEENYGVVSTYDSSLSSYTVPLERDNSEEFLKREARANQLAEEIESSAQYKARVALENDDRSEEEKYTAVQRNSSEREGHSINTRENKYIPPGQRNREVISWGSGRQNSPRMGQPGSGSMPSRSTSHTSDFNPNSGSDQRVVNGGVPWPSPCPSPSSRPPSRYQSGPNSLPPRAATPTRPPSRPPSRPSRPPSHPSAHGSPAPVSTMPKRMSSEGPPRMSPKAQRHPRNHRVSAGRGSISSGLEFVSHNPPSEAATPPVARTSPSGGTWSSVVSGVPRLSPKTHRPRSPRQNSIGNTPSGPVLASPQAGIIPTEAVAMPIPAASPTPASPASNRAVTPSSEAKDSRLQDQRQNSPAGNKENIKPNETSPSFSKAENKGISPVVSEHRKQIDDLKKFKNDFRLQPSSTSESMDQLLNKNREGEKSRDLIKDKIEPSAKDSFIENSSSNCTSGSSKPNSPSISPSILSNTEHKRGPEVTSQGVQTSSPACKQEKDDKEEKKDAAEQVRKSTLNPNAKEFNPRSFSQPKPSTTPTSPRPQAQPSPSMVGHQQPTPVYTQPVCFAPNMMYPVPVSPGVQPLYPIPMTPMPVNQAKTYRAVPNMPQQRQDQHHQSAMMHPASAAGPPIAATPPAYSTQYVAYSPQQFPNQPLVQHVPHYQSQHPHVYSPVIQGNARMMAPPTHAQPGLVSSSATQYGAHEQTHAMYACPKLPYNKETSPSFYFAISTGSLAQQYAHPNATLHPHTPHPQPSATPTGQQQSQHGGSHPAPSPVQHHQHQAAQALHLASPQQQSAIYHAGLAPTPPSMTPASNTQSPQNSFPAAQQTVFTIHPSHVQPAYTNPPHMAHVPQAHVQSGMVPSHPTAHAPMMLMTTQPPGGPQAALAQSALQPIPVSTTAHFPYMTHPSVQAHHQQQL
In the case of `COc1ccc(C2=CC(c3cccc(C)c3)n3nnnc3N2)cc1` (configuration not stated), the Potency entry is “inactive”. The result for `Fc1ccc2[nH]c3c(N4CCN(Cc5ccc6c(c5)OCO6)CC4)ncnc3c2c1` reads 39.8 µM (active); that for `O=C1c2cccc3cc([N+](=O)[O-])cc(c23)C(=O)N1CC1CCCO1` (configuration not stated), “inactive”; that for `CCCn1/c(=N\C(=O)c2c(-c3c(F)cccc3Cl)noc2C)c(C(=O)OCC)cc2c(=O)n3ccccc3nc21`, “inactive”. With `COc1c(OC)c2nc(O)cc3c4ccccc4n(c1=O)c23` the entry was “inactive”; with `CC(C)c1cc(=O)oc2c3c4c(cc12)CCCN4CCC3`, “inactive”; with `CNC(=O)c1ccc(NC(=O)CC2SC(N3CCCC3)=NC2=O)cc1` (configuration not stated), “inactive”. Regarding `O=C(c1ccc(S(=O)(=O)N2CCCCC2)cc1)N1CCc2ccccc2C1`, the Potency entry is “inactive”. With `Cc1ccc2nc(-c3ccccc3)c(Cc3cccc(F)c3)n2c1` the figure was 31.6 µM (active); with `FC(F)(F)c1cnc(NNC(=S)Nc2ccccc2)c(Cl)c1`, “inactive”; with `Cc1ccc(/C=C(\NC(=O)c2ccc(C)cc2)c2n[nH]c(S)n2)cc1`, 25.1 µM (active). The result for `O=C(CC(=O)N/N=C/c1c(F)cccc1Cl)NCCc1ccccc1` reads “inactive”.

As to `COc1ccc(C2=CC(c3ccc(N(C)C)cc3)n3nnnc3N2)cc1` (configuration not stated), the Potency entry is “inactive”. As to `C=CCN(CC=C)C(=S)NC(=O)c1ccc(-c2ccccc2)cc1`, the Potency is 25.1 µM (active). With `Clc1ccc(-c2nc3cnccn3c2NC2CCCC2)cc1` the entry was “inactive”; with `CC(C)N1C(=O)S/C(=C\c2ccc(-c3ccc(Cl)c(C(=O)O)c3)o2)C1=O`, “inactive”; with `COc1cc(/C=N/NC(=O)CCC(=O)Nc2ccc(F)cc2)ccc1O`, “inactive”. With `O=S(=O)(NNc1ncc(C(F)(F)F)cc1Cl)c1ccc(F)cc1F` the entry was “inactive”; with `CC(C)Cn1c(N)c(C(=O)NCCN2CCOCC2)c2nc3ccccc3nc21`, “inactive”; with `CCOC(=O)C1CCCN(C(=O)c2ccc(Cn3c(=S)[nH]c4cc(C(=O)OC)ccc4c3=O)cc2)C1` (configuration not stated), “inactive”. Regarding `C/C(=N\N1C(=O)c2ccccc2NC1c1ccco1)c1ccccc1O` (configuration not stated), the Potency is 2 µM (active). The result for `Cc1cc(C(=O)NNc2c(Cl)cccc2Cl)no1` reads “inactive”; that for `COc1ccc(C2=NN3C(C2)c2ccccc2OC3c2cccs2)cc1` (configuration not stated), “inactive”; that for `NC(=O)C1=CC2C3C=CC2(O)C(=O)OC3O1` (configuration not stated), 16.8 µM (active).

Turning to `O=C1N/C(=C/c2cccn2-c2ccc(F)cc2)C(=O)N1Cc1ccccc1F`, the Potency entry was “inactive”. `COc1cc(C(=O)NCC(c2ccco2)N2CCCC2)ccc1OCc1ccc(Cl)cc1Cl` (configuration not stated): the Potency is 35.5 µM (active). The result for `O=C1/C(=C\c2cccc(O)c2O)SC(=S)N1Cc1ccccc1` reads 31.6 µM (active). Consider `CNc1c2cccc(C)c2nc2c(C(=O)NCCN(C)C)cccc12`, for which the Potency is 0.794 µM (active).

In the case of `Cc1csc(SCC(=O)Nc2ccccc2[N+](=O)[O-])n1`, the Potency entry was “inactive”. Consider `O=C(Cc1ccccc1C(=O)O)Nc1cccc2ccccc12`, for which the Potency result was “inactive”.

In the case of `CCn1c(O)c(N=NC(S)=NCC2CCCO2)c2ccccc21` (configuration not stated), the Potency was 8.91 µM (active). With `COc1ccc(OC)c(NC(=O)CSc2nc3nc(O)cc(O)c3s2)c1` the entry was “inactive”; with `COc1ccc(S(=O)(=O)Nc2ccc(-n3cccc3)cc2)cc1`, “inactive”. With `Cc1ccc(NC(=O)NN2CCOCC2)cc1` the entry was “inactive”. The result for `Cc1cc(C)nc(Sc2ncnc(N)c2[N+](=O)[O-])n1` reads 16.8 µM (active); that for `O=C(Cn1sc2ccccc2c1=O)Nc1ccc(F)cc1`, 31.6 µM (active). Take `CCC(c1nnnn1Cc1ccco1)N(CCc1ccccc1)Cc1cc2cc(C)ccc2nc1O` (configuration not stated): the Potency is 39.8 µM (active). The result for `CC(NC(=O)c1cc2c(=O)n3ccccc3nc2n(C(C)C)c1=N)c1ccccc1` (configuration not stated) reads “inactive”; that for `c1cn2c(NC3CCCC3)c(-c3ccc(N4CCOCC4)cc3)nc2cn1`, “inactive”; that for `Cn1c(Cl)c(/C=N/OC(=O)C2CC2)c2ccccc21`, “inactive”.

Take `CCn1c(/C=C/c2cc[n+](C)cc2)nc2ccccc21`: the Potency entry was “inactive”. The result for `Cc1sc2nc3ccc(NCc4ccco4)nn3c(=O)c2c1C` reads “inactive”; that for `Cc1nn(Cc2ccccc2Cl)c(Cl)c1/C=C/C(=O)OCC(=O)NC1CCS(=O)(=O)C1` (configuration not stated), “inactive”; that for `O=C(NC(c1ccc(F)cc1)c1ccc2ccccc2n1)C1CCN(CCOc2ccc(Cl)cc2Cl)CC1` (configuration not stated), 22.4 µM (active). On to `O=[N+]([O-])c1cccc(S(=O)(=O)NC2CC3CCC2C3)c1` (configuration not stated), for which the Potency entry was “inactive”. Take `Cc1ccc2c(c1)-c1c(cnn1CC(=O)N(Cc1ccco1)C1CCCCC1)CO2`: the Potency was 37.7 µM (active). The result for `Cc1cccc(-n2nc(C)c3c2N=C2CCCC(O)=C2C3c2ccccn2)c1` (configuration not stated) reads “inactive”; that for `C=COC(=O)c1sc2nc(C)cc(C)c2c1N`, “inactive”; that for `C/C(=N\NC(=S)Nc1cccc(C)c1)c1cc2ccccc2o1`, “inactive”.

Take `CCCCOc1ccc(C(=O)NCCc2ccccc2)cc1`: the Potency result was “inactive”. The result for `CC(C)NC(=O)Nc1ccc2c(c1)C(=O)N([C@H](C)CO)C[C@H](C)[C@@H](CN(C)Cc1ccc(C(F)(F)F)cc1)OCCCC[C@H](C)O2` reads 20 µM (active).

Take `NC(COCc1ccccc1)c1csc(NC(=O)Nc2cccc(Cl)c2)n1` (configuration not stated): the Potency is 25.1 µM (active). Take `CCOC(=O)C1CCCN(S(=O)(=O)c2ccc3c4c(cccc24)C(=O)N3CC)C1` (configuration not stated): the Potency entry was “inactive”. Take `COc1cccc(C(C(=O)NC(C)(C)C)N(C(=O)CCC(=O)Nc2cc(C)on2)c2ccc3c(c2)OCCO3)c1OC` (configuration not stated): the Potency entry is “inactive”. With `O=C(CSc1cccc2cccnc12)N/N=C/c1cccnc1` the figure was 39.8 µM (active); with `Cc1ccc2[nH]c(NC3=NC(=O)c4ccccc43)nc2c1`, “inactive”; with `CC1Nc2nc(N(C)C)nc(O)c2NC1C` (configuration not stated), “inactive”. With `CCc1c(C)c2cc3c(c(C)c2oc1=O)OCN(CCc1ccccc1F)C3`, the Potency result was “inactive”. On to `c1cc(SC2CCCCC2)cc(-c2nc3cnccn3c2NC2CCCCC2)c1`, for which the Potency result was “inactive”.

With `Cc1cc(C)n2nc(C(=O)OCC(=O)NC3CCS(=O)(=O)C3)nc2n1` (configuration not stated), the Potency entry was “inactive”. Turning to `Cc1cscc(C)c1=S`, the Potency result was “inactive”. The result for `CC(=O)c1ccc(OCC(=O)OC(C)C(=O)NC2CCCCC2)cc1` (configuration not stated) reads “inactive”. Turning to `COc1ccc(CCn2c(=S)[nH]c3ccc(N4CCOCC4)cc3c2=O)cc1OC`, the Potency result is “inactive”. With `CNc1nc(-c2ccccc2)cc(-c2ccccc2)n1` the entry was “inactive”; with `COCC(=O)OC1CCn2c1nc1c2C(=O)C(C)=C(NC(C)=O)C1=O` (configuration not stated), 10 µM (active); with `O=C1c2ccccc2S(=O)(=O)c2cc(N3CCC(C(=O)N4CCCCC4)CC3)ccc21`, “inactive”. The result for `Cc1nc(CS(=O)(=O)c2ccccn2)sc1C(=O)NNC(=O)c1ccc(Cl)cc1` reads “inactive”; that for `COc1cc2c(cc1/C=C1/NC(=O)N(CC(=O)Nc3ccccc3)C1=O)OCO2`, “inactive”.

Take `CCOc1nc(Nc2ccc([N+](=O)[O-])cc2)nc(NC(C)(C)C)n1`: the Potency entry was “inactive”. The result for `CNC(=O)COC(=O)/C=C/c1nc2ccccc2s1` reads “inactive”. Consider `CCN1CCN(Cc2ccc(NC(=O)c3ccc(C)c(NC(=O)c4cncc(-c5cccs5)c4)c3)cc2C(F)(F)F)CC1`, for which the Potency is 20 µM (active). With `CC1CN(C(=O)COC(=O)c2ccc(NC(=O)CC#N)cc2)CC(C)O1` (configuration not stated) the entry was “inactive”; with `COc1ccc(/C=N/N2C(C)CCCC2C)cc1OC` (configuration not stated), “inactive”. As to `COc1cccc(CNC(=O)C2CCN(c3nnc(N4CCCC4=O)s3)CC2)c1`, the Potency result was “inactive”. Consider `O=S(=O)(c1cc(Cl)ccc1Cl)N1CCN(c2ccccn2)CC1`, for which the Potency result is “inactive”. `COc1ccc(/C=N/Nc2ncnc3sc(C)c(C)c23)cc1`: the Potency result was “inactive”. With `Cc1cc2oc3cc(NCCC4CCCN4C)ccc3c(=O)c2cc1C` (configuration not stated) the entry was “inactive”. The result for `COc1ccc(C#Cc2c(C=O)n(C)c3ccccc23)cc1` reads “inactive”; that for `CCCCc1cc(=O)oc2cc(OCC(=O)Nc3cccnc3)c(Cl)cc12`, “inactive”. With `Nc1c(C(=O)NCc2ccco2)c2nc3ccccc3nc2n1CCc1ccc(F)cc1` the entry was “inactive”.

`Cn1nnnc1SCC1=C(C(=O)O)N2C(=O)C(NC(=O)Cn3nc(C(F)F)cc3C3CC3)C2SC1` (configuration not stated): the Potency result was “inactive”. The result for `COC(=O)C1=CN(C(C)C)C=C(C(=O)OC)C1c1cccc(OC)c1` reads “inactive”. The result for `Cc1ccc(NC(=O)COC(=O)[C@H](C)N2C(=O)C3CC=CCC3C2=O)cc1S(=O)(=O)N(C)C` (some centres not stated) reads “inactive”. With `Nc1c(N(CCC2=CCCCC2)C(=O)COc2ccc(F)cc2Cl)c(=O)[nH]c(=O)n1Cc1ccccc1` the figure was 11.9 µM (active); with `COc1ccccc1NC(=O)Nc1nnc(Cc2ccc(F)cc2)s1`, “inactive”; with `COc1cc(/C=C/c2sc3ccccc3[n+]2CCCS(=O)(=O)[O-])ccc1O`, 18.9 µM (active).

Turning to `COc1ccc(-c2sc3cc4c(cc3c2C#CC2(N)CCCCC2)OCO4)cc1`, the Potency was 39.8 µM (active). As for `Cn1ncc(C#N)c1/N=C/N(Cc1ccccc1)Cc1ccccc1`, the Potency entry is “inactive”. The result for `CCN1C(c2ccccc2)=C(c2ccccc2)S/C1=C\C=C1/SC(=S)N(C)C1=O` reads 22.4 µM (active). With `CC(C)c1ccccc1NC(=O)Nc1nc(C(N)Cc2ccc(C(F)(F)F)cc2)cs1` (configuration not stated) the figure was 35.5 µM (active); with `COc1ccc(N(C(=O)c2cnccn2)C(C(=O)NCc2ccccc2)c2ccc(O)cc2)cc1` (configuration not stated), “inactive”; with `COC(=O)C1=C(C)NC(=O)NC1c1ccc(OC(=O)c2ccco2)cc1` (configuration not stated), “inactive”. The result for `O=C(CN1C(=O)NC2(CCc3ccccc32)C1=O)Nc1ccc(Br)cc1F` (configuration not stated) reads “inactive”; that for `N#CCCn1nc(-c2ccc(Br)cc2)cc1Nc1ccccc1NC(=O)C(F)(F)F`, “inactive”. As for `OC(c1ccccc1)(c1ccccc1)C1CCN(CCCOc2cccc(OC(F)(F)F)c2)CC1`, the Potency is 35.5 µM (active). The result for `CN(C)c1ccc(/C=C/c2nc(O)c3ccccc3n2)cc1` reads “inactive”; that for `Cc1ccc2oc(=O)c(S(=O)(=O)c3ccc(F)cc3)cc2c1`, “inactive”; that for `CCOc1ccc(C(=O)c2oc3ccccc3c2NC(=O)c2cc(-c3ccccc3)on2)cc1`, “inactive”. With `COc1ccc(C(=O)/C(C#N)=N/Nc2ccc([N+](=O)[O-])cc2)cc1` the figure was 10 µM (active); with `CSc1ccc(/C=C2\CCn3c2nc2cc(C(=O)O)ccc2c3=O)cc1`, “inactive”.

As to `CCCCc1c(-c2cccc(OC)c2)ncn1CCc1ccccc1OC`, the Potency is 39.8 µM (active). As for `CC(=O)Nc1cc(-c2cccc(NS(C)(=O)=O)c2)cn2c(-c3cccc(C(F)(F)F)c3)cnc12`, the Potency was 35.5 µM (active).
